Assay results from the supplement of paper PMC13380429.

Test system: Vero E6 infected with SARS-CoV-2
Assay: inhibition of SARS-CoV-2 cytopathic effect; higher = more antiviral protection, active = above 15
Conditions: 48 h

Measured: inhibition of SARS-CoV-2 cytopathic effect

C/C(=C\C(N)C(=O)O)CP(=O)(O)O (stereo not given)
inactive: 1 nM -2.33% | 8.33 nM -2.58% | 100 nM 0.17% | 833.33 nM 5.33% | 10000 nM -3.57%

C1COC(NC(C2CC2)C2CC2)=N1 [rilmenidine]
inactive: 1 nM 2.93% | 8.33 nM 3.39% | 100 nM -2.62% | 833.33 nM -3.95% | 10000 nM -6.59%

COc1cc2nc(N3CCN(C(=O)c4ccco4)CC3)nc(N)c2cc1OC [prazosin]
inactive: 1 nM 0.79% | 8.33 nM -8.02% | 100 nM -0.93% | 833.33 nM -1.57% | 10000 nM 1.13%

COc1cc(OC2CCN(C)CC2)ccc1Nc1ncc2c(n1)n(C1CCCC1)c(=O)n2C
inactive: 1 nM 1.63% | 8.33 nM 2.01% | 100 nM -2.6% | 833.33 nM 0.1% | 10000 nM 11.1%

CCOCCn1c(N2CCCN(C)CC2)nc2ccccc21 [emedastine]
inactive: 1 nM -2.21% | 8.33 nM 0.36% | 100 nM -2.49% | 833.33 nM 1.46% | 10000 nM -0.01%

CC(C)[C@H](CO)Nc1nc(Nc2ccc(C(=O)O)c(Cl)c2)c2ncn(C(C)C)c2n1 [purvalanol-B]
inactive: 1 nM 11.3% | 8.33 nM 5.29% | 100 nM 0.04% | 833.33 nM 4.65% | 10000 nM -1.55%

COc1ccc(OC)c([C@@H](O)CNC(=O)CN)c1 [midodrine]
inactive: 1 nM 1.29% | 8.33 nM 3.25% | 100 nM -1.42% | 833.33 nM 0.19% | 10000 nM -0.39%

CCC1(CC)C(=O)NC(=O)N(C)C1=O [metharbital]
inactive: 1 nM 0.2% | 8.33 nM 2.59% | 100 nM 1.14% | 833.33 nM 0.78% | 10000 nM 2.66%

C[C@@H]1C(=O)O[C@H]2C[C@@]34[C@H]5C[C@@H](C(C)(C)C)[C@]36[C@@H](OC(=O)[C@@H]6O)O[C@@]4(C(=O)O5)[C@]21O [Ginkgolide A]
inactive: 1 nM 3.54% | 8.33 nM 2.25% | 100 nM 2.7% | 833.33 nM 1.3% | 10000 nM -1.89%

CN(C)c1ccc(/C=C2\CCCN=C2c2cccnc2)cc1 [DMAB-anabaseine]
inactive: 1 nM -2.66% | 8.33 nM -1.76% | 100 nM 0.68% | 833.33 nM 4.31% | 10000 nM -5.07%

COc1ccc2[nH]c(I)c(CCNC(C)=O)c2c1 [2-iodomelatonin]
inactive: 1 nM 3.34% | 8.33 nM 4.46% | 100 nM 0.99% | 833.33 nM 0.89% | 10000 nM 0.94%

CNC(=O)[C@@H](Cc1ccccc1)N(C)C(=O)[C@@H](Cc1ccc2ccccc2c1)N(C)C(=O)/C=C/CC(C)(C)N [tabimorelin]
inactive: 1 nM 0.97% | 8.33 nM -0.49% | 100 nM -1.39% | 833.33 nM 2.19% | 10000 nM 0.56%

CCN(CC)CCOc1ccc(C(O)(Cc2ccc(Cl)cc2)c2ccc(C)cc2)cc1 (stereo not given) [Triparanol]
inactive: 1 nM -0.73% | 8.33 nM 1.69% | 100 nM -1.43% | 833.33 nM -2.54%
active: 10000 nM 51.4%

CC(=O)Nc1cccc(-n2c(=O)n(C3CC3)c(=O)c3c(Nc4ccc(I)cc4F)n(C)c(=O)c(C)c32)c1 [trametinib]
inactive: 1 nM -1.42% | 8.33 nM -7.51% | 100 nM -14.6% | 833.33 nM -16.9% | 10000 nM -17.4%

S=C(NC1CCCCC1)N1CCC(c2cnc[nH]2)CC1 [thioperamide]
inactive: 1 nM 1.24% | 8.33 nM 1.61% | 100 nM -0.03% | 833.33 nM 0.28% | 10000 nM -2.39%

Cc1[nH]c2ccc(F)cc2c1-c1nc2c3cccnc3c3ncccc3c2[nH]1
inactive: 1 nM 0.2% | 8.33 nM 1.01% | 100 nM 0.29% | 833.33 nM -0.86% | 10000 nM 2.7%

Cc1cccc(C)c1NC(=O)C1CCCCN1C (stereo not given) [mepivacaine]
inactive: 1 nM -3.62% | 8.33 nM -1.78% | 100 nM -2.27% | 833.33 nM -0.18% | 10000 nM 0.81%

O=C(O)c1c(Cl)c(Cl)c(Cl)c(Cl)c1-c1c2cc(I)c(=O)c(I)c-2oc2c(I)c(O)c(I)cc12 [rose-bengal]
inactive: 1 nM -2.56% | 8.33 nM -2.17% | 100 nM 1.8% | 833.33 nM -2.12% | 10000 nM -13.9%

Cc1noc(C)c1-c1ccc(-c2cc(C(N)=O)c(NC(N)=O)s2)c(O[C@H]2CCNC2)c1
inactive: 1 nM 1.7% | 8.33 nM 2.12% | 100 nM 2.46% | 833.33 nM -12.1% | 10000 nM 2.19%

Cc1c2oc3c(C)ccc(C(=O)N[C@@H]4C(=O)N[C@H](C(C)C)C(=O)N5CCC[C@H]5C(=O)N(C)CC(=O)N(C)[C@@H](C(C)C)C(=O)O[C@@H]4C)c3nc-2c(C(=O)N[C@@H]2C(=O)N[C@H](C(C)C)C(=O)N3CCC[C@H]3C(=O)N(C)CC(=O)N(C)[C@@H](C(C)C)C(=O)O[C@@H]2C)c(N)c1=O [dactinomycin]
inactive: 1 nM -0.42% | 8.33 nM 3.96% | 100 nM -3.53% | 833.33 nM -8.77% | 10000 nM -14.8%

Cc1c(C(=O)NN2CCOCC2)nn(-c2ccc(Cl)cc2Cl)c1-c1ccc(I)cc1
inactive: 1 nM 0.53% | 8.33 nM 1.48% | 100 nM 1.24% | 833.33 nM -2.07% | 10000 nM 1.16%

N=C(N)S/C=C\C(=O)O
inactive: 1 nM 1.98% | 8.33 nM 0.81% | 100 nM -2.6% | 833.33 nM -1.03% | 10000 nM -0.56%

O=C1c2cc(Cl)ccc2OC2CCON12 (stereo not given) [seclazone]
inactive: 1 nM -0.24% | 8.33 nM 1.68% | 100 nM 1.79% | 833.33 nM 0.75% | 10000 nM 1.99%

Cc1ccc(C)c(OCCCC(C)(C)C(=O)O)c1 [gemfibrozil]
inactive: 1 nM 0.62% | 8.33 nM -0.19% | 100 nM -0.2% | 833.33 nM 0.31% | 10000 nM -0.46%

CC/C(=C(/c1ccc(/C=C/C(=O)O)cc1)c1ccc2[nH]ncc2c1)c1ccc(F)cc1Cl
inactive: 1 nM 4.17% | 8.33 nM -1.18% | 100 nM -1.84% | 833.33 nM 0.21% | 10000 nM -0.85%

Oc1ccc([C@@H]2Oc3ccc(O)cc3[C@@H]3CCC[C@@H]32)cc1 [erteberel]
inactive: 1 nM -2.79% | 8.33 nM 0.52% | 100 nM -1.51% | 833.33 nM -4.66% | 10000 nM 2.31%

CN1CCC(c2c[nH]c3ccc(O)cc23)CC1
inactive: 1 nM -0.56% | 8.33 nM 2.91% | 100 nM 0.58% | 833.33 nM 3.92% | 10000 nM -0.8%

NS(=O)(=O)c1cc2c(cc1Cl)NC(CC1CCCC1)NS2(=O)=O (stereo not given) [cyclopenthiazide]
inactive: 1 nM 1.26% | 8.33 nM 2.37% | 100 nM -0.67% | 833.33 nM -2.85% | 10000 nM -0.14%

CCCCc1oc2ccc(NS(C)(=O)=O)cc2c1C(=O)c1ccc(OCCCN(CCCC)CCCC)cc1 [dronedarone]
inactive: 1 nM 3.27% | 8.33 nM 1.28% | 100 nM -0.45% | 833.33 nM 4.57%
active: 10000 nM 29.3%

COc1ccc(/C=C/C(=O)Nc2ccccc2C(=O)O)cc1OC [tranilast]
inactive: 1 nM -0.23% | 8.33 nM -1.52% | 100 nM -1.22% | 833.33 nM 0.97% | 10000 nM 1.42%

Cc1c(C)c2c(c(C)c1O)CC[C@@](C)(CCC[C@H](C)CCC[C@H](C)CCCC(C)C)O2 [vitamin-E]
inactive: 1 nM 3.32% | 8.33 nM 3.3% | 100 nM 2.84% | 833.33 nM 0.81% | 10000 nM 0.23%

Cc1nc(N)sc1CCN [amthamine]
inactive: 1 nM -1.84% | 8.33 nM -1.83% | 100 nM -2.06% | 833.33 nM 0.97% | 10000 nM 0.76%

COc1ccc(C(=O)c2c(C)n(CCN3CCOCC3)c3ccccc23)cc1 [pravadoline]
inactive: 1 nM 3.43% | 8.33 nM 2.8% | 100 nM -0.1% | 833.33 nM -1.26% | 10000 nM -0.15%

CC(C)(C)Sc1c(CC(C)(C)C(=O)O)n(Cc2ccc(Cl)cc2)c2ccc(OCc3ccc4ccccc4n3)cc12 [quiflapon]
inactive: 1 nM 1.81% | 8.33 nM 0.25% | 100 nM -1.43% | 833.33 nM 1.93% | 10000 nM 1.66%

C1=N/C2=N/c3ccc(OCCN4CCCC4)c(c3)COC/C=C/COCc3cccc(c3)C(=C1)N2 [pacritinib]
inactive: 1 nM -0.44% | 8.33 nM 0.71% | 100 nM 0.95% | 833.33 nM 0.27% | 10000 nM -15%

Clc1cccc(Cl)c1CSc1nnc(-c2cnccn2)s1 [yoda-1]
inactive: 1 nM 1.9% | 8.33 nM 3.59% | 100 nM -0.57% | 833.33 nM 2.67% | 10000 nM 9.5%

CC(=O)N(O)C/C=C/c1cccc(Oc2ccccc2)c1
inactive: 1 nM 2.1% | 8.33 nM 2.16% | 100 nM 1.66% | 833.33 nM -0.73% | 10000 nM -2.02%

O=C1CN(/N=C/c2ccc(-c3ccc([N+](=O)[O-])cc3)o2)C(=O)N1 [dantrolene]
inactive: 1 nM -2.23% | 8.33 nM 0.6% | 100 nM -1.1% | 833.33 nM -0.88% | 10000 nM 1.97%

CCCCCCCCCCCCCCCC(=O)OC(CC(=O)[O-])C[N+](C)(C)C (stereo not given) [palmitoylcarnitine]
inactive: 1 nM 0.08% | 8.33 nM 0.65% | 100 nM 0.35% | 833.33 nM -1.19% | 10000 nM -9.18%
